For 7 compounds, Potency results are on record in PubChem BioAssay (Tox21).

Assay [1] is described as follows: Nuclear factor erythroid 2-related factor 2/antioxidant responsive element (Nrf2/ARE) small molecule agonists: qHTS cell viability counter screen in human keratinocytes (AID 1919968; active = well fitted curve in the direction sought with a large enough effect in the repeat runs; an effect the other way counts as inactive or inconclusive; also: nearly all actives have a fitted effect of over 55% in size; also: potency is read from the fitted curve at half-maximal effect). In outline: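 HaCaT ARE reporter line, 1,500 cells/well; 5 h settle, 37 C/5% CO2; cpd in DMSO pinned; 23 h exposure; CellTiter-Fluor, 1 h; fluorescence.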
A general note: Quantitative high-throughput screening tests each substance at several concentrations.

Assay [2] can be described thus: Nuclear factor erythroid 2-related factor 2/antioxidant responsive element (Nrf2/ARE) small molecule agonists: luciferase reporter gene qHTS assay in human keratinocytes (AID 1919969). Also: nearly all actives have a fitted effect of over 35% in size. Also: potency is read from the fitted curve at half-maximal effect. A general note: Reporter assays use an easily measured gene product as a stand-in for the process of interest.
In assay [3] the target is KiSS-1 receptor (Homo sapiens) (UniProt Q969F8). Nature of the assay: Human kisspeptin (KISS1R) small molecule agonists, calcium flux assay in KISS1R-HEK293 cells (AID 1920064; active = well fitted curve in the direction sought with a large enough effect in the repeat runs; an effect the other way counts as inactive or inconclusive). The method, boiled down:
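Stable human KISS1R HEK293 line; 18 h plating, 37 C/5% CO2; calcium dye 1 h 37 C; compound pin transfer; kinetic fluorescence Ex/Em 480/540, 3 min.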
(In general: A change in cytosolic calcium serves as a functional read-out for many receptors and channels.)

A short description of assay [4]: G protein-coupled receptor (GPCR) small molecule agonists, calcium flux assay: HEK293 wild type cell line counter screen (AID 1920065). In outline:
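Kinetic fluorescence at Ex/Em 480/540, recorded every second over 3 min, served as the read-out after compound addition. Each compound was tested at 15 concentrations in triplicate on cells pre-loaded with calcium dye for 1 h.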

Assay [5] in a line: p53 small molecule agonists, cell-based qHTS assay with rat liver microsomes: qHTS cell viability counter screen (AID 1963580). Also: nearly all actives have a fitted effect of over 45% in size. Also: potency is read from the fitted curve at half-maximal effect. In outline:
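Viability is assessed in parallel with the p53 reporter read: HCT-116 p53RE-bla cells receive compounds plus rat microsomes and NADPH (0.5 mg/mL final apiece), incubate 16 h at 37 C, and then CellTiter-Glo luminescence is recorded.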

Assay [6] can be described thus: p53 small molecule agonists, cell-based qHTS assay (AID 1963582; active = well fitted activation curve with a large enough effect in the signal ratio in the repeat runs, not every such curve was filed as active; the % refers to the signal ratio; also: potency is read from the fitted curve at half-maximal effect). In outline: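 Reporter line: p53RE-bla. Pre-incubation 5 h, 37 C, 5% CO2; compound (DMSO, pin tool) 16 h, 37 C; B/G FRET substrate 2 h RT; fluorescence intensity read.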
Assay [7] has as its target 5-hydroxytryptamine receptor 2A (Homo sapiens) (UniProt P28223). Kind of assay: 5-hydroxytryptamine receptor 2A (HTR2A) small molecule antagonists, cell-based qHTS assay (AID 1963586). Also: nearly all actives have a fitted effect of over 45% in size. The method, boiled down: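 Antagonist-mode intracellular calcium assay: DOI (4 nM) added after 5 min compound pre-incubation at room temperature to dye-loaded HTR2A-CHO cells. Fluorescence followed for 3 min, sampled every second.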

Assay [8] shares this target. Nature of the assay: 5-hydroxytryptamine receptor 2A (HTR2A) small molecule agonists, cell-based qHTS assay (AID 1963587). Also: nearly all actives have a fitted effect of over 30% in size. Also: potency is read from the fitted curve at half-maximal effect. In outline:
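CHO cells stably expressing human HTR2A, plated 18 h, loaded with calcium dye 1 h at 37 C. Agonist mode: compounds added and intracellular calcium fluorescence recorded kinetically for 2 min at 1 sec intervals.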

Assay [9] has as its target Muscarinic acetylcholine receptor M1 (Homo sapiens) (UniProt P11229). Kind of assay: Cholinergic receptor muscarinic 1 (CHRM1) small molecule antagonists, cell-based qHTS assay (AID 1963588). Also: nearly all actives have a fitted effect of over 40% in size. In outline:
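CHRM1-CHO calcium-flux assay, antagonist mode. Cells were seeded 18 h, dye-loaded 1 h at 37 C and given compound for 5 min at RT, then acetylcholine was added at 50nM. FDSS fluorescence was read 3 min; 15 concentrations, three runs.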

For assay [10] the target is unchanged. Kind of assay: Cholinergic receptor muscarinic 1 (CHRM1) small molecule agonists, cell-based qHTS assay (AID 1963589). Also: nearly all actives have a fitted effect of over 35% in size. Also: potency is read from the fitted curve at half-maximal effect. In outline: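 Human M1 in stable CHO line; 18 h plating, 1 h dye load 37 C; cpd added (agonist mode); Ca2+ fluorescence kinetic read, 1 s intervals; 15 conc, 3 runs.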
Assay [11] addresses Beta-2 adrenergic receptor (Homo sapiens) (UniProt P07550). Nature of the assay: Adrenergic beta2 receptor (ADRB2) small molecule antagonists, cell-based qHTS assay (AID 1963592). Also: series mostly up to about 92 µM; nearly all actives have a fitted effect of over 50% in size. The method, boiled down: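 Cells (CHO, stable ADRB2 overexpression) incubated 18-20hr at 37C; compounds added from DMSO; agonist mix (1nM isoproterenol, 100uM IBMX, 25uM Ro-20-1724) added; 0.5hr RT; d2-cAMP and anti-cAMP-cryptate added; 1hr RT; 665/615 nm read.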

Assay [12] has the same target. Kind of assay: Adrenergic beta2 receptor (ADRB2) small molecule agonists, cell-based qHTS assay (AID 1963593).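 Also: CHO cells stably overexpressing human ADRB2.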 In outline:
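CHO cells stably over-expressing ADRB2 were plated overnight at 37C, then dosed with compounds plus a stimulation mix containing 100uM IBMX and 25uM Ro-20-1724 for 0.5hr at room temperature. cAMP was measured by HTRF competition, 1hr.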

Assay [13] addresses D(2) dopamine receptor (Homo sapiens) (UniProt P14416). Nature of the assay: Dopamine D2 receptor (DRD2) small molecule agonists, cell-based qHTS assay (AID 1963594). Also: nearly all actives have a fitted effect of over 35% in size. The method, boiled down:
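HEK293 cells stably expressing human DRD2, pre-treated with PDE inhibitor Ro20-1724 (0.1 mM final) and compound 10 min at room temperature, then stimulated with NKH477 (200nM […]) for 30 min. cAMP read by HTRF (665/620 nm).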

For assay [14] the target is unchanged. Nature of the assay: Dopamine D2 receptor (DRD2) small molecule antagonists, cell-based qHTS assay (AID 1963595; active = well fitted inhibition curve with a large enough effect in the signal ratio in the repeat runs, with a control signal flat; the % refers to the signal ratio). The method, boiled down: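 HEK293 cells stably expressing DRD2, preincubated with 0.1 mM Ro20-1724 and compounds 10 min, were stimulated with 200 nM NKH477 plus 12 nM quinpirole for 30 min at room temperature; cAMP measured by HTRF (665/620 nm).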

A short description of assay [15]: p53 small molecule agonists, cell-based qHTS assay with human liver microsomes: qHTS cell viability counter screen (AID 1963579). Also: nearly all actives have a fitted effect of over 45% in size. The method, boiled down:
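Metabolically activated exposure: compounds, human liver microsomes and NADPH (0.5 mg/mL final apiece) were added to p53RE-bla cells seeded 5 h earlier, left 16 h at 37 C, and then assessed for viability by CellTiter-Glo luminescence.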

A short description of assay [16]: p53 small molecule agonists, cell-based qHTS assay: qHTS cell viability counter screen (AID 1963581). Also: nearly all actives have a fitted effect of over 45% in size. The method, boiled down: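 HCT-116 p53RE-bla cells, 4,000/well, plated 5 h before compound pin transfer; 16 h at 37 C; bla substrate 2 h RT; then CellTiter-Glo, 30 min RT, luminescence.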
Assay [17] can be described thus: p53 small molecule agonists, cell-based qHTS assay with human liver microsomes (AID 1963577). The method, boiled down: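 In this qHTS, p53 response-element beta-lactamase cells receive test compound together with a microsome/NADPH activating system (0.5 mg/mL final each) and are incubated 16 h at 37 C before LiveBLAzer fluorescence detection.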
Assay [18] can be described thus: p53 small molecule agonists, cell-based qHTS assay with rat liver microsomes (AID 1963578). The method, boiled down:
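Agonist mode in p53RE-bla reporter cells, with compounds co-incubated 16 h at 37 C alongside 0.5 mg/mL rat liver microsomes and 0.5 mg/mL NADPH (final), followed by a 2 h LiveBLAzer detection step.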

A short description of assay [19]: cAMP Responsive Elements (CRE) small molecule agonists, cell-based qHTS assay (AID 1963590). In outline: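 HEK 293T CRE-bla, 2,000 cells/well, 18 h preincubation 37 C/5% CO2; cpds (DMSO) pinned, 3 h; LiveBLAzer B/G FRET substrate, 2 h RT.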
The nature of assay [20]: cAMP Responsive Elements (CRE) small molecule antagonists, cell-based qHTS assay (AID 1963591; active = well fitted inhibition curve with a large enough effect in the signal ratio in the repeat runs, not every such curve was filed as active; the % refers to the signal ratio). In outline: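 Beta-lactamase reporter read by FRET substrate (LiveBLAzer B/G) after 2 h at room temperature. CRE-bla HEK293T cells had received compound plus 0.25 uM (final) NKH477 for 3 h at 37 °C.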

SMILES strings stand for the structures. A number with no mark means an inactive call. Records with an inconclusive call do not appear. Activity calls are given as the source filed them. Unless noted, calls follow the shape of the full dose curve.

Sequence of KiSS-1 receptor (Homo sapiens) (Q969F8 whole entry, looked up): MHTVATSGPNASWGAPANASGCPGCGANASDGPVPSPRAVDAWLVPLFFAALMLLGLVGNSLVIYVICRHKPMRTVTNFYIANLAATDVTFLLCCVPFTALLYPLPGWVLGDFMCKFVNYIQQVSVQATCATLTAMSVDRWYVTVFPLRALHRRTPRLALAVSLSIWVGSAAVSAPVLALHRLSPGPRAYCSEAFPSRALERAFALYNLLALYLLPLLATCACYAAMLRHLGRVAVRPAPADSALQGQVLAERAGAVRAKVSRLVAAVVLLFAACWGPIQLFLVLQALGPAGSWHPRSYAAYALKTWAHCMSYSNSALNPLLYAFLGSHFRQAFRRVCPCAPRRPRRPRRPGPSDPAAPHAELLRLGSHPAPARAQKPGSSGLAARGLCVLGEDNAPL
Sequence of Beta-2 adrenergic receptor (Homo sapiens) (P07550 whole entry, looked up): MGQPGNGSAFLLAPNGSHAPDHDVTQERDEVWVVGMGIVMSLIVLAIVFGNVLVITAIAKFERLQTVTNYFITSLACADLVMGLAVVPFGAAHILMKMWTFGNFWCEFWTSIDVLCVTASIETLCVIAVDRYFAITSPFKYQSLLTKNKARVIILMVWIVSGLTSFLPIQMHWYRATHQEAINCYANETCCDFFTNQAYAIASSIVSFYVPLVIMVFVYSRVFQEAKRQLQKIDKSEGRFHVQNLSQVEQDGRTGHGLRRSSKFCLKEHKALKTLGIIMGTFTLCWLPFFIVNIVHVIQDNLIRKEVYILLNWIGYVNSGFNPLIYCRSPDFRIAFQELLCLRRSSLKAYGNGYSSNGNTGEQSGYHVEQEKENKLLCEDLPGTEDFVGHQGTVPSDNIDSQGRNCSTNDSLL
Sequence of 5-hydroxytryptamine receptor 2A (Homo sapiens) (P28223 whole entry, looked up): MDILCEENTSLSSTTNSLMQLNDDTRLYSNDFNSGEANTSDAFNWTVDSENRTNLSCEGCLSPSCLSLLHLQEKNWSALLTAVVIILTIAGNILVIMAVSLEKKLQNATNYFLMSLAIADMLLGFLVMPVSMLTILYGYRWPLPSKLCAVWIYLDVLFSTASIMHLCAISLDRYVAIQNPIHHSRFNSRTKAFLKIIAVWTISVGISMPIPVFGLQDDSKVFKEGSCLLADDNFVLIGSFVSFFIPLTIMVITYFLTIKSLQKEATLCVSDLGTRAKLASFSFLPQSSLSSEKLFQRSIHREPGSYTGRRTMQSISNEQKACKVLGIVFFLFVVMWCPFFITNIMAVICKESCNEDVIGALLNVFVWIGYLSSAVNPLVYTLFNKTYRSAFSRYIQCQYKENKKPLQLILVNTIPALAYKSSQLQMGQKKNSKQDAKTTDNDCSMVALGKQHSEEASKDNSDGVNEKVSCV
Sequence of Muscarinic acetylcholine receptor M1 (Homo sapiens) (P11229 whole entry, looked up): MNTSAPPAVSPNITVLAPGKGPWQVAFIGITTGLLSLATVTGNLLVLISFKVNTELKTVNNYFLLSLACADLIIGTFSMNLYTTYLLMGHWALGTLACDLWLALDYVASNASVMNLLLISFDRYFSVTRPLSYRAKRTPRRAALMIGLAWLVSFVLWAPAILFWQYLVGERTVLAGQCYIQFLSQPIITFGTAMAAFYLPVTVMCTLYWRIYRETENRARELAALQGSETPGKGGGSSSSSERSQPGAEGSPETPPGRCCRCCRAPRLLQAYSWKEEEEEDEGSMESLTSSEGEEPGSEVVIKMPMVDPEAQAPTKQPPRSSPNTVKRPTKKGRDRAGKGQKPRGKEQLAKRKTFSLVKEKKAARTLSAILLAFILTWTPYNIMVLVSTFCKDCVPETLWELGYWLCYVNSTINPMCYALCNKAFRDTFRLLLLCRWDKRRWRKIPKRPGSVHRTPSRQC
Sequence of D(2) dopamine receptor (Homo sapiens) (P14416 whole entry, looked up): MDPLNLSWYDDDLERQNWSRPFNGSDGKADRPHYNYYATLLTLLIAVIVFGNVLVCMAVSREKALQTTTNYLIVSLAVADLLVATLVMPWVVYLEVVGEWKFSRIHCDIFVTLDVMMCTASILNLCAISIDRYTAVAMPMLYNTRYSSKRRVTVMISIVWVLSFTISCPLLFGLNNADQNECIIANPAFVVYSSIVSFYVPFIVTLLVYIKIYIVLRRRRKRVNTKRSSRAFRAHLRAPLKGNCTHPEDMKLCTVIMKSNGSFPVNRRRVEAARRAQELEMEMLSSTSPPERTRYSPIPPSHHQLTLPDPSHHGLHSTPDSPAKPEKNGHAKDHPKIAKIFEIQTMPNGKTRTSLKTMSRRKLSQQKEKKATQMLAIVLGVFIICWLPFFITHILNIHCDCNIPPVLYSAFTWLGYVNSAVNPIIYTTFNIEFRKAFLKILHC

With `CN(C)[C@@H]1C(=O)C(C(N)=O)=C(O)[C@@]2(O)C(=O)C3=C(O)c4c(O)cccc4C[C@H]3C[C@@H]12`, the Potency entry in [1], in assay [2], in assay [3], in [4], in assay [5] and in assay [6] was “inactive” in each case. In addition, the Potency entry in [7], in assay [8], in assay [9], in assay [10], in assay [11] and in assay [12] was “inactive” throughout. In addition, the Potency entry in assay [13] and in assay [14] was “inactive” throughout.

With `CS(=O)(=O)CCNCc1ccc(-c2ccc3ncnc(Nc4ccc(OCc5cccc(F)c5)c(Cl)c4)c3c2)o1`, the Potency in assay [1] is 29.8 µM (active); in assay [10], 0.012 µM (active). Moreover, the Potency entry in assay [2], in assay [3], in assay [4], in assay [15], in assay [16] and in [7] was “inactive” throughout. For the same compound, the Potency result in [8], in [9], in assay [11], in [13] and in assay [14] was “inactive” each time.

Take `COc1cccc2c1C(=O)c1c(O)c3c(c(O)c1C2=O)C[C@@](O)(C(=O)CO)C[C@@H]3O[C@H]1C[C@H](N)[C@H](O[C@@H]2CCCCO2)[C@H](C)O1`: the Potency in [1] is 9.44 µM (active); in assay [2], 2.66 µM (active); in assay [5], 3.97 µM (active); in assay [6], 1.78 µM (active); in [8], 10.7 µM (active). In addition, the Potency result in [4], in [17], in assay [18], in [15], in assay [9] and in assay [10] was “inactive” each time. For the same compound, the Potency result in [19] and in assay [11] was “inactive” throughout.

As to `O=C1CCCCC1C1CCCCC1` (stereo not given), the Potency result in assay [1], in [2], in assay [3], in assay [4], in assay [15] and in assay [5] was “inactive” in each case. In addition, the Potency entry in [7], in assay [8], in [9], in assay [10], in assay [19] and in [20] was “inactive” throughout. For the same compound, the Potency entry in assay [11], in assay [13] and in [14] was “inactive” each time.

For the compound `CC1(C)O[C@@H]2C[C@H]3[C@@H]4C[C@H](F)C5=CC(=O)C=C[C@]5(C)[C@H]4[C@@H](O)C[C@]3(C)[C@]2(C(=O)CO)O1`, the Potency entry in [1], in [2], in assay [3], in assay [4], in [15] and in [5] was “inactive” each time. Further, the Potency entry in assay [16], in assay [11], in assay [12], in [13] and in [14] was “inactive” throughout.

For the compound `Cc1cccc(C)c1NC(=O)C(C)N` (stereo not given), the Potency entry in assay [1], in assay [2], in [4], in assay [17], in assay [18] and in [15] was “inactive” each time. Moreover, the Potency entry in assay [5], in assay [16], in assay [19], in assay [20], in assay [12] and in assay [13] was “inactive” throughout. The Potency result in [14] is “inactive”.

On to `Cc1ccc(OC(=O)CC(C)C)cc1`, for which the Potency entry in assay [1], in assay [2], in [3], in [4], in [15] and in assay [5] was “inactive” each time. Besides, the Potency entry in [7], in assay [8], in [9], in [10], in assay [19] and in [20] was “inactive” throughout. Also, the Potency entry in assay [11], in assay [12], in assay [13] and in assay [14] was “inactive” each time.
